The structures appear in SMILES notation. Hit rate of the full screen: of about 330,000 compounds, about 670 (0.2%) were called active.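 Rule for the calls: active = activity change below a set negative limit, meaning inhibition stronger than a set level (cut at about -70% in these data); inconclusive = activity change between two set negative limits; inactive = the rest.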 The list comes from a sample in which actives are over-represented; it also holds similar structures and randomly drawn compounds.
% is set by controls: 0 for no effect and ±100 for the full control effect.

Thyrotropin receptor (Homo sapiens), sequence (P16473 whole entry, looked up): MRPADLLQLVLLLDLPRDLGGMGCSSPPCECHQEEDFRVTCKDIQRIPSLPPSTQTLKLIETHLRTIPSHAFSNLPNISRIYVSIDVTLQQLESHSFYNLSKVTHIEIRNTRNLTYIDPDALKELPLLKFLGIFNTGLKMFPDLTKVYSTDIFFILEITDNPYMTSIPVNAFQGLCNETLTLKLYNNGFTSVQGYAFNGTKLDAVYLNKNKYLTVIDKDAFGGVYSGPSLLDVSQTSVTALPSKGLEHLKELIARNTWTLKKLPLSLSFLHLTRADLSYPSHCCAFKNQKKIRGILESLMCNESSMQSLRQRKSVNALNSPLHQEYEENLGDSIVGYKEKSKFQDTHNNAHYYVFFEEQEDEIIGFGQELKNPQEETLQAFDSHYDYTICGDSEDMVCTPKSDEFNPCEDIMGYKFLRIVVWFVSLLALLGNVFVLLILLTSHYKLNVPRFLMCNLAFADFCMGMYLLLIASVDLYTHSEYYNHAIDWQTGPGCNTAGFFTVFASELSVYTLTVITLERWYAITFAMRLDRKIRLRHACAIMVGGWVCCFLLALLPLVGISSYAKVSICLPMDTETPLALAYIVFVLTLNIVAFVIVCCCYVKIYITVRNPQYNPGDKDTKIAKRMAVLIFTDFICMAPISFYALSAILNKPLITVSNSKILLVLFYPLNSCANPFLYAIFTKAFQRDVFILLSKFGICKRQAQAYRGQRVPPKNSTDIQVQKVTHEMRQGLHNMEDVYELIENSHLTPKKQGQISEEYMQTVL

In this test the target is Thyrotropin receptor (Homo sapiens) (UniProt P16473). In words: Antagonists of the Thyroid Stimulating Hormone Receptor: HTS campaign. The following applies: TSHR-expressing cells, TSH-stimulated cAMP HTRF, 2 h; at 11.5 µM; active compounds read low. In a few lines:
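Read-out is FRET at 665 nm (cryptate excitation 337 nm) from a cryptate-tagged anti-cAMP antibody, competed by cell cAMP against cAMP-d2. Compounds are tested on freshly harvested TSHR cells challenged with 4nM TSH (EC80) for 2 hours at 37 deg C.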
(Time-resolved FRET reads energy transfer from a long-lived donor to a nearby acceptor.)
Turning to `N=C1C(c2nc3ccccc3s2)=C(O)CN1NC(=O)c1ccc([N+](=O)[O-])cc1`, the activity change, negative = inhibition was -1.44% (inactive). `COc1cccc(N(CC(=O)NCc2ccccc2)C(=O)CCC(=O)Nc2nccs2)c1`: the activity change, negative = inhibition is -9.83% (inactive). Turning to `Cc1ccc(S(=O)(=O)NCCCn2ccnc2)cc1C(=O)NC(C)C`, the activity change, negative = inhibition is -0.615% (inactive). Consider `COc1ccc(CC(=O)N/N=C/c2cc([N+](=O)[O-])cc(Br)c2O)cc1`, for which the activity change, negative = inhibition is 1.63% (inactive). With `c1n[nH]c(NCc2ccc3c(c2)OCO3)n1`, the activity change, negative = inhibition was 5.91% (inactive). For `CCn1nc(C(=O)NNC(=O)C2CSC3(C)CCC(=O)N23)c2ccccc2c1=O` (stereo not given) the value was 6.6% (inactive); for `Cc1ccc(S(=O)(=O)NC2(C(F)(F)F)NC(=O)N(CCc3ccccc3)C2=O)cc1` (stereo not given), -3.44% (inactive); for `COCCCn1c(Cc2csc(Nc3cccc(Cl)c3)n2)nnc1SCC(=O)OC1CCCCC1`, -4.53% (inactive).

On to `Cc1c(C)n2c(SCC(=O)NC3CCCC3)nnc2[nH]c1=O`, for which the activity change, negative = inhibition was -8.74% (inactive). The same measure for `O=C(CCCN1C(=O)CCC1=O)Nc1ccc(Cl)c(C(F)(F)F)c1`: 1.2% (inactive); for `CCCCn1c(N)c(N(CCOC)C(=O)COc2c(C)cccc2C)c(=O)[nH]c1=O`: -0.316% (inactive). On to `Oc1ccc(Cn2cc[nH]c2=S)cc1`, for which the activity change, negative = inhibition is 7.71% (inactive). For `CN(C(=O)C1CCN(c2ncnc3c2nc2n3CCCCC2)CC1)C1CCCCC1` the value was 1.35% (inactive). For `COc1ccc(NC(=O)CN2C(=O)COc3ccc(S(=O)(=O)N4CCOCC4)cc32)cc1` the value was -2.02% (inactive); for `COc1cccc(NC(=O)CC(c2ccc(OC(C)C)cc2)c2ccccc2OC)c1` (stereo not given), -14.4% (inactive). Turning to `CCOC(=O)C1(Cc2ccccc2C)CCCN(C(=O)c2ccc(COC)o2)C1` (stereo not given), the activity change, negative = inhibition is 26.3% (inactive). `CCN(Cc1ccccc1)C(=O)Cc1ccc(OC)c(S(=O)(=O)N2CCOCC2)c1`: the activity change, negative = inhibition was 0.0578% (inactive). As to `Cc1ccc(C(=O)Nc2ncccc2C)cc1S(=O)(=O)N1CCOCC1`, the activity change, negative = inhibition is -1.78% (inactive). As for `O=C(CSc1nc(-c2ccccc2)cs1)Nc1cccc([N+](=O)[O-])c1`, the activity change, negative = inhibition was -78.8% (active). The same measure for `NC(=O)c1ccc(Nc2ccc3nonc3c2[N+](=O)[O-])cc1`: 27.6% (inactive); for `Cc1ccsc1C(=O)OCC(=O)Nc1cccc(F)c1`: -3.82% (inactive); for `Cn1cc(CCC(=O)NCc2ccc3c(c2)OCO3)c2ccccc21`: 5.66% (inactive). On to `O=C(CN(C(=O)CCC(=O)Nc1nccs1)c1ccc(F)cc1)NCc1ccc2c(c1)OCO2`, for which the activity change, negative = inhibition was 21.9% (inactive).

With `CCN(CC)C(=O)CSC1c2ccccc2C(=O)N1c1ccccc1` (stereo not given), the activity change, negative = inhibition is 4.85% (inactive). The same measure for `COc1ccc(N2C(=O)NC(NS(=O)(=O)c3ccc(Cl)cc3)(C(F)(F)F)C2=O)cc1` (stereo not given): -105% (active); for `COc1cc([N+](=O)[O-])cc([N+](=O)[O-])c1NC(=O)N1CCOCC1`: -0.913% (inactive). Consider `COc1ccc(NC(=O)CSc2nnc(Cc3ccccc3)c(=O)n2N)cc1`, for which the activity change, negative = inhibition is 7.33% (inactive). `CC(NC(=O)CNC(=O)Cc1cccc2ccccc12)c1ccc(S(N)(=O)=O)cc1` (stereo not given): the activity change, negative = inhibition is -28.1% (inactive). The same measure for `CCOCCCNC(=O)C(NC(=O)c1ccccc1O)c1ccccc1` (stereo not given): 1.46% (inactive).

Turning to `Cc1ccc(CN2CCNC(=O)C2CC(=O)NCc2csc(C(C)C)n2)cc1` (stereo not given), the activity change, negative = inhibition was 12.6% (inactive). The same measure for `Cc1sc2ncn(CC(=O)NCCCC(=O)NCc3ccc(F)cc3)c(=O)c2c1C`: -97.7% (active); for `CSc1nc(N(C)NC(=O)c2cccc(C)c2)c2ccccc2n1`: -3.52% (inactive). The same measure for `Cc1cc(C)n2nc(C(=O)OC(C)C(=O)c3cc(C)c(C)cc3C)nc2n1` (stereo not given): 23.5% (inactive).

Consider `CC(=O)Oc1ccccc1C(=O)Nc1ncc([N+](=O)[O-])s1`, for which the activity change, negative = inhibition is -80.5% (active). As to `CC(=O)Nc1ccc(NC(=O)CN2C(=O)COc3ccc(S(=O)(=O)N4CCCCC4)cc32)cc1`, the activity change, negative = inhibition is 0.648% (inactive). As to `Cc1cc(C)c2oc(C(=O)Nc3ccc(S(=O)(=O)Nc4nccc(C)n4)cc3)cc(=O)c2c1`, the activity change, negative = inhibition was -137% (active).

Turning to `Cc1cccc(N2CCC(NCc3c(C(=O)N4CCCCC4)nc4c(C)cccn34)CC2)c1`, the activity change, negative = inhibition was 4.5% (inactive). For the compound `CCOCCCNC(=O)C(NC(=O)c1ccc(=O)[nH]c1)c1ccc(C)cc1` (stereo not given), the activity change, negative = inhibition was -1.24% (inactive). As for `COc1cccc(CNC(=O)c2nnn(CC(=O)Nc3cc(Cl)ccc3C)c2N)c1`, the activity change, negative = inhibition is -74.4% (active). For `C=CCn1c(SCc2ccc(C(=O)NCCO)cc2)nc2ccccc2c1=O` the value was -4.95% (inactive); for `CCOC(=O)NN1C(=O)c2ccccc2NC1c1ccccc1O` (stereo not given), 8.06% (inactive); for `Cc1cnc(NC(=O)c2ccccn2)s1`, 6.51% (inactive). On to `CSc1cccc(NC(=O)CN2C(=O)COc3ccc(S(=O)(=O)N4CCOCC4)cc32)c1`, for which the activity change, negative = inhibition is -134% (active). The same measure for `O=c1ccc(-c2ccc(S(=O)(=O)Nc3ccccc3)o2)n[nH]1`: 14.7% (inactive); for `Cn1nccc1C(=O)NC1CCCc2c1cnn2-c1ccccc1F` (stereo not given): -36.6% (inactive).

The values above are taken from PubChem BioAssay AID504810 (National Center for Advancing Translational Sciences (NCATS), 2011).
